Data on 65 compounds can be found in article PMC4552634, “A New Set of Chemical Starting Points with Plasmodium falciparum Transmission-Blocking Potential for Antimalarial Drug Discovery” (PLoS ONE, 2015).

Where two headings read alike, the source gives them in different places. In all, about 13,000 compounds went through this assay and about 3,200 (25%) showed an effect of 50% or more. Some of the results follow.

The test deals with P. falciparum stage V gametocytes. Also noted: BacTiter-Glo ATP luminescence viability of purified stage V gametocytes in 384-well plates, per cent inhibition versus DMSO. To be noted: 48 h, 5 µM, inhibitor.

Broadly, the % Inhibition is the relative decrease from the control value, in per cent. In the case of `O=C(Nc1cccc(-c2ccc(-c3nc4ccccc4[nH]3)cc2)c1)Nc1ccc(F)c(F)c1F` [TCMDC-133230], the “% Inhibition” value is reported as -14.97%.

Consider `CCN(CC)CCCC(C)Nc1ccnc2ccc(OC)cc12.Cl.O` (centres unmarked) [TCMDC-123888], for which the “% Inhibition” value was 15.61%.

In the case of `CCOc1cc(C(=O)NCc2ccc(Cl)c(Cl)c2)ccc1-c1nc2ccc(Cl)cc2[nH]1` [TCMDC-140903], the “% Inhibition” value is recorded as 96.39%.

For `CCn1c(-c2nonc2N)nc2c(-c3cccc(NC(=O)Nc4ccc(C(F)(F)F)cc4)c3)ncc(OCCCN)c21` [TCMDC-136179], the “% Inhibition” value was 115.3%.

In the case of `CCOc1ccc(-c2nonc2NC(=O)c2ccc(OC)cc2)cc1OCC` [TCMDC-125208], the “% Inhibition” value is 49.87%.

Take `COc1ccccc1C(=O)Nc1ccc(Nc2nc(C)cc(N3CCOCC3)n2)cc1` [TCMDC-124706]: the “% Inhibition” value is on record as 21.35%.

Consider `CCc1ccc2nc(-c3ccc(F)cc3)nc(SCC(=O)Nc3sc(C)c(C)c3C#N)c2c1` [TCMDC-125430], for which the “% Inhibition” value is recorded as 16.25%.

`C=CC(=O)Nc1ccc(Cl)cc1C(O)c1ccccc1` (centres unmarked) [TCMDC-131787]: the “% Inhibition” value is 1.536%.

Regarding `CC(=O)Nc1cccc(C(=O)Nc2cccc(-c3ccc(-c4nc5c(C)cccc5[nH]4)cc3)c2)c1` [TCMDC-132136], the “% Inhibition” value was found to be -12.3%.

For `CC[C@H]1CN2CC[C@H]1C[C@H]2[C@H](OC(=O)c1ccccc1)c1cc(C#N)nc2ccc(OC)cc12` [TCMDC-138208], the “% Inhibition” value amounted to 28.19%.

For the compound `Cc1cc(NC(=O)c2cccs2)ccc1OC1CCN(Cc2ccccc2)C1` (centres unmarked) [TCMDC-133968], the “% Inhibition” value is -2.762%.

Consider `Cc1cc(C(=O)Nc2ccc3c(c2)CCN3C2CCN(Cc3ccc(O)cc3)C2)no1` (stereo not drawn) [TCMDC-135078], for which the “% Inhibition” value is -0.5259%.

For `CC(Cc1ccc(NC(=O)c2ccc(CC(C)NCc3ccc(Cl)c(Cl)c3)cc2)cc1)NCCc1cccc(Cl)c1` (centres unmarked) [TCMDC-139806], the “% Inhibition” value is 8.931%.

Regarding `CN1CCN(c2ccc(Nc3ccnc4ccc(-c5ccccc5)cc34)cc2)CC1` [TCMDC-123917], the “% Inhibition” value is -37.23%.

For the compound `COc1cccc(Cc2c(C)nc3nc(N)nc(N)c3c2C)c1` [TCMDC-137650], the “% Inhibition” value was found to be 36.32%.

Consider `O=C(/C=C/c1ccc(Cl)c(Cl)c1)NCCCCCCN1CCN(C(=O)Nc2ccc(OC(F)F)cc2)CC1` [TCMDC-135834], for which the “% Inhibition” value came to -53.7%.

Regarding `O=C(Nc1ccc(Cl)cc1)Nc1ccc(-c2cccc(-c3nc4ccccc4[nH]3)c2)cc1` [TCMDC-133187], the “% Inhibition” value is recorded as -14.37%.

`O=C(NC(Nc1ccc([N+](=O)[O-])cc1)C(Cl)(Cl)Cl)c1ccc(Cl)cc1` (centres unmarked) [TCMDC-125818]: the “% Inhibition” value is 63.58%.

`CCCCc1cc(NCc2ccncc2)nc(Nc2cccc(OC)c2)n1` [TCMDC-133999]: the “% Inhibition” value is recorded as -9.372%.

On to `CCCCCOc1ccc(C(=NC)N(CCCCC)CCCCC)c2ccccc12` [TCMDC-137703], for which the “% Inhibition” value worked out at 109.8%.

For `COC(=O)c1cc(C(O)CNC(C)CCc2cccc(F)c2)ccc1O` (centres unmarked) [TCMDC-131242], the “% Inhibition” value was found to be 17.15%.

As for `O=C(NCc1ccc(Cl)c(Cl)c1)c1ccc(C2CCN(Cc3ccc4nc[nH]c4c3)CC2)cc1` [TCMDC-133069], the “% Inhibition” value came to -61.63%.

Take `CC[C@H]1CN(CCCC(=O)c2ccccc2)CC[C@H]1CCCc1ccnc2ccc(OC(=O)c3ccccc3)cc12` [TCMDC-131478]: the “% Inhibition” value is reported as 92.9%.

As for `N#Cc1cccc(NC(=O)NC2CCN(CCCCCNC(=O)C3CC3c3ccc(Cl)c(Cl)c3)CC2)c1` (centres unmarked) [TCMDC-136250], the “% Inhibition” value is given as 5.084%.

For `COc1ccc2nccc([C@@H](O)CN3CCC(NCc4cn5cc(F)ccc5n4)CC3)c2c1` [TCMDC-140778], the “% Inhibition” value is recorded as 43.65%.

For `COc1ccc2ccccc2c1CON1C(N)=NC(N)=NC1(C)C` [TCMDC-131789], the “% Inhibition” value is 14.14%.

In the case of `CCc1c(CCNCCCCCCNCCc2ccc3c(c2C)OCO3)ccc2c1OCO2` [TCMDC-132093], the “% Inhibition” value was 97.88%.

Regarding `CC1(C)N=C(N)N=C(N)N1OCCCOc1ccc(N)cc1` [TCMDC-131698], the “% Inhibition” value amounted to -10.87%.

For the compound `Cn1nccc1C(=O)NCCNCc1cccc(-c2cccc(-c3nc4cc(C(F)(F)F)ccc4[nH]3)c2)c1.O=C(O)C(F)(F)F` [TCMDC-133008], the “% Inhibition” value is reported as 12.04%.

Turning to `COc1ccc2nc(-c3ccc(F)cc3)cc([C@@H](O)[C@@H]3C[C@@H]4CCN3CC4C=NO)c2c1` (some centres unmarked) [TCMDC-141395], the “% Inhibition” value is recorded as 28.31%.

As to `O=C(Nc1cccc(Cl)c1N1CCOCC1)C(Cl)(Cl)Cl` [TCMDC-124993], the “% Inhibition” value is 8.6%.

As for `CCN(CC)CCCN(CCCN(CC)CC)c1cc(C)nc(Nc2ccc(Cl)cc2)n1` [TCMDC-137489], the “% Inhibition” value is on record as 39.75%.

For `CCC(ON1C(N)=NC(N)=NC1(C)C)c1ccccc1` (centres unmarked) [TCMDC-131604], the “% Inhibition” value is on record as -12.67%.

For `Oc1ccc(CCNc2nc(NCCOc3ccccc3-c3ccccc3)nc(N3CCNCC3)n2)cc1` [TCMDC-134131], the “% Inhibition” value is listed as -22.6%.

With `COc1ccc(CNCc2ccc(F)cc2)cc1-c1ccc(S(=O)(=O)NCCN2CCCC2)s1` [TCMDC-132297], the “% Inhibition” value is on record as 108.7%.

As to `COc1cc(C)nc2ccc(NC(=O)Nc3ccc([N+](=O)[O-])cc3C)cc12` [TCMDC-139395], the “% Inhibition” value was determined as -13.54%.

On to `COc1ccc2nccc([C@@H](O)CN3CCC(NCc4cc5oc(=O)n(C)c5cc4F)CC3)c2c1` [TCMDC-141144], for which the “% Inhibition” value is on record as -1.57%.

Take `Cc1cc(N[C@@H](Cc2ccccc2)C(=O)NCc2cccc(F)c2)nc(NCCOc2ccccc2)n1` [TCMDC-134756]: the “% Inhibition” value is listed as 40.03%.

With `C=CCc1cc(OC)ccc1OCCCOc1c(C)nc(N)nc1N` [TCMDC-131358], the “% Inhibition” value amounted to 1.5%.

Regarding `CC(=O)Nc1ccc(C2NC(=O)NC(c3ccccc3)=C2c2nc3ccccc3s2)cc1` (centres unmarked) [TCMDC-124535], the “% Inhibition” value was -96.89%.

Consider `CN(c1ccc(NC(=O)Nc2cc(C(C)(C)C)on2)cc1)c1ccnc(NCCOC(=O)Nc2cc(C(C)(C)C)on2)n1` [TCMDC-141707], for which the “% Inhibition” value turned out to be 55.26%.

`CN(CCCc1c[nH]c2ccccc12)CCC1CCC(NC(=O)/C=C/c2ccc(Cl)c(Cl)c2)CC1` (stereo not drawn) [TCMDC-139449]: the “% Inhibition” value is listed as -10.77%.

Turning to `COc1ccc2c(NCCc3ccccc3)cc(-c3ccccc3)nc2c1` [TCMDC-138992], the “% Inhibition” value stood at 28.49%.

In the case of `Cc1cc(NCCc2ccccc2)nc(/N=C(\N)Nc2ccccc2Cl)n1` [TCMDC-138370], the “% Inhibition” value was 92.38%.

For `O=c1cc(NCCCNCc2sc(Br)c(Br)c2Br)[nH]c2ccccc12` [TCMDC-139647], the “% Inhibition” value is -5.668%.

In the case of `Cn1cnc2c(Nc3ccncc3)nc(-c3ccc(OC(F)(F)F)cc3)nc21` [TCMDC-141276], the “% Inhibition” value was found to be -18.84%.

As for `COc1ccc2c(N/N=C/c3cccc([N+](=O)[O-])c3)cc(C)nc2c1` [TCMDC-142089], the “% Inhibition” value was determined as 108%.

`COc1ccc2nccc([C@@H](O)CN3CCC(NCCNc4cccc(F)c4)CC3)c2c1` [TCMDC-140716]: the “% Inhibition” value is on record as -36.18%.

As to `CCN(CC)c1ccc(-c2nc3ncc(Cl)cc3[nH]2)cc1` [TCMDC-125094], the “% Inhibition” value is reported as 7.94%.

As for `COc1cc(C)nc2ccc(NC(=O)c3ccc(C(=O)Nc4ccc5nc(C)cc(OC)c5c4)cc3)cc12` [TCMDC-139502], the “% Inhibition” value was 14.93%.

With `Cc1ccc(F)cc1S(=O)(=O)Nc1cccc(CCN2CCC(N3CCCCC3)CC2)c1` [TCMDC-134068], the “% Inhibition” value worked out at 67.59%.

As for `Cn1cc(C2CCN(CCCCCNC(=O)/C=C/c3ccc(Cl)c(Cl)c3)CC2)c2cc(O)ccc21` [TCMDC-139364], the “% Inhibition” value is -26.1%.

On to `FC(F)(F)c1ccc2[nH]c(-c3ccc(-c4cccc(CNCCN5CCNCC5)c4)cc3)nc2c1` [TCMDC-132864], for which the “% Inhibition” value is recorded as 103.8%.

In the case of `Cc1cc2nc(-c3ccc(/C=C/C(=O)NC4CCN(Cc5ccccc5)CC4)cc3)[nH]c2cc1C` [TCMDC-140434], the “% Inhibition” value is listed as 78.1%.

Regarding `O=C(Nc1cccc(CN2CCCN(Cc3ccc(O)cc3)CC2)c1)c1cccc(C(F)(F)F)c1` [TCMDC-141836], the “% Inhibition” value came to -28.76%.

As for `COc1c(C2CCN(CCCCNC(=O)c3noc(-c4ccc(C#N)cc4)n3)CC2)ccc2c1CCCC2` [TCMDC-138814], the “% Inhibition” value turned out to be 4.753%.

Turning to `O=C(Nc1cccnc1)c1cc(-c2cccnc2)nc2ccc(Cl)cc12` [TCMDC-124361], the “% Inhibition” value is on record as -11.56%.

In the case of `CNC(=O)CNC(=O)COc1cccc2ccccc12` [TCMDC-131646], the “% Inhibition” value is reported as 8.257%.

Turning to `Cc1cccc2nc(-c3ccc(-c4ccc(C(=O)NCCN5CCCC5)cc4)cc3)[nH]c12` [TCMDC-132320], the “% Inhibition” value was 6.886%.

For `CCCCCCCCc1c(C)[nH]c(C)c(I)c1=O` [TCMDC-137430], the “% Inhibition” value is reported as 48.86%.

On to `O=C(C=Cc1ccc(-c2ccccc2)cc1)NC1CCC(CN2CCC(c3c[nH]c4ccccc34)CC2)CC1` (centres unmarked) [TCMDC-139951], for which the “% Inhibition” value (% Inhibition) was found to be 123.9%.

`CCCCCCN1CCC(NCc2ccc(Cl)cc2)CC1` [TCMDC-141666]: the “% Inhibition” value is on record as 71.31%.

Regarding `CN(C)c1ccc(C=C2SC(=O)NC2=Nc2ccccc2)cc1` [TCMDC-123738], the “% Inhibition” value was 34.75%.

On to `O=C(C=Cc1ccc(-c2ccccc2)cc1)NC1CCC(CN2CCC(c3c[nH]c4ccccc34)CC2)CC1` (centres unmarked) [TCMDC-139935], for which the “% Inhibition” value (% Inhibition) was found to be 108%.

Consider `CO/C(=C\C=C\c1cc2cc(Cl)c(Cl)cc2[nH]1)C(=O)NCCCN1CCN(c2cccc(O)c2)CC1` [TCMDC-139248], for which the “% Inhibition” value came out at 6.724%.
